Compounds with a hit are over-represented: about 2.7% of the library has one in this group of screens.
IDE cell activ – activators of human insulin-degrading enzyme in cells. HEK cells, FAbeta-B cleavage, fluorescence polarization; 0% vehicle, 100% cell-free pure enzyme wells. P14735. AID 493087. activation, % at 5.96 µM. hit rate 0.073% among 340,000;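 active = activation above the mean of all tested compounds plus 3 SD, set per screening campaign, cut at about 17% in these data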
TMEM16A inh – inhibitors of mouse TMEM16A calcium-activated chloride channel; HEK293 TMEM16A/YFP iodide influx fluorescence, ionomycin; normalized B-score (activity score, 25-100; higher = stronger inhibition) at 10 µM; hit rate 1.2% among 310,000;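 active = ratio plate-corrected score three or more library SD toward inhibition, starting fluorescence score within five deviations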;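 note: score derived from kinetic fluorescence span divided by baseline fluorescence per well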
Target sequence (Q8BHY3 whole entry, looked up): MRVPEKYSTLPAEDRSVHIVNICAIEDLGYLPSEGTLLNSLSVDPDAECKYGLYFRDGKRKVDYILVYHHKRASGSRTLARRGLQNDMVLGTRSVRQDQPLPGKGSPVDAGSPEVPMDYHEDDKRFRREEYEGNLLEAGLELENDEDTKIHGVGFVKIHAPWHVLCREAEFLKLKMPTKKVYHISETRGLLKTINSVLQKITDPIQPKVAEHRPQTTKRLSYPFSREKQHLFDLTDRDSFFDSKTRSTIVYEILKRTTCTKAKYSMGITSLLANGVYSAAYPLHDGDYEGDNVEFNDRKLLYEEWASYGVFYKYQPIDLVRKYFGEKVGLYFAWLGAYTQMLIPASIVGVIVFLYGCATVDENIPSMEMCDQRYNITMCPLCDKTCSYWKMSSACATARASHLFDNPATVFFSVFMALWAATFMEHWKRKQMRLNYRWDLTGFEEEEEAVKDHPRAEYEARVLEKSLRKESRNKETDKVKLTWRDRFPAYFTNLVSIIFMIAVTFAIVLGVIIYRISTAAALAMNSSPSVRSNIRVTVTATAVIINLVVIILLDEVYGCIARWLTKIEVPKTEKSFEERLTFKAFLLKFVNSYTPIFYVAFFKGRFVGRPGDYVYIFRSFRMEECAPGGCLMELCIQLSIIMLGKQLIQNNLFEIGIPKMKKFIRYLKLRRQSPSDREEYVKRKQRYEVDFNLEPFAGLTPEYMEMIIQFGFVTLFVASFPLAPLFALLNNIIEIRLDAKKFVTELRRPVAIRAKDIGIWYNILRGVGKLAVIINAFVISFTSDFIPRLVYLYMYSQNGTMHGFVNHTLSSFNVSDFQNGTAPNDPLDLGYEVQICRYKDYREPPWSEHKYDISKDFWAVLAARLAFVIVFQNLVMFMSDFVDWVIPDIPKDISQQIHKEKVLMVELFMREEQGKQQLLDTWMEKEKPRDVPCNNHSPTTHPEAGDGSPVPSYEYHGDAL
IDE inh – inhibits human insulin-degrading enzyme in HEK cells; FAbetaB cleavage, fluorescence polarization; inhibition, % at 5.59 µM; P14735; hit rate 0.41% among 320,000;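 active = percent inhibition above the average of all tested compounds plus 3 SD, set per screening campaign, cut at about 16% in these data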;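 note: IDE supplied by intact live HEK cells; FP after avidin binding of uncleaved biotin substrate so inhibition keeps polarization high; 0% = DMSO wells and 100% = 60 µM reference IDE inhibitor Ii1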
CHT PAM – allosterically activates the human high affinity choline transporter; Q9GZV3; CHT-expressing cells, membrane potential dye, choline EC20; stronger effect = higher value; LV-AA mutant CHT in HEK293 cells; B-score at 10 µM; hit rate 0.49% among 310,000;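 active = initial fluorescence not abnormally high and integrated response B-score, plate-corrected, over 3 SD above library mean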
ANO1 activ – mouse TMEM16A channel activation, primary screen. Q8BHY3. B-score at 10 µM. hit rate 0.3% among 340,000. HEK293 TMEM16A/YFP-H148Q/I152L, iodide quench fluorescence; stronger effect = lower value;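 active = fluorescence-ratio B-score plate-corrected deviation score at least 3 library SD below zero, with starting fluorescence score within 5 deviations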;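 note: channel opened by trigger with iodide after compound preincubation; score built on the fluorescence ratio of max minus min over baseline; more negative score means more quench and so TMEM16A activation or potentiation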
CHT block – human CHT choline transport inhibition | CHT-expressing cells, membrane potential dye, choline response; stronger effect = lower value | B-score at 10 µM | hit rate 0.86% among 310,000;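 active = B-score over 3 SD under the library average, and starting fluorescence ratio not unusually high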;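 note: choline stimulus applied at its EC90 after an EC20 pre-addition; B-score computed on integrated fluorescence ratio after choline addition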
CHT inh conf – human CHT inhibition, confirmatory screen | CHT-expressing cells, choline membrane potential dye; LV-to-AA substituted CHT, HEK293 cells | AID 493221 | CHT activity remaining % of control (stronger effect = lower value), % at 10 µM | shares compounds with CHT block | hit rate 70% among 2,400;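 active = choline transporter activity left, mean of duplicates at 10 µM, below buffer-only control mean minus 3 SD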;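 note: depolarization triggered by choline at its EC90 following an EC20 pre-addition; 0% = hemicholinium-3 full block and 100% = buffer-only control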
HEK293 MPD ctr – activity in parental HEK293 cells lacking CHT; membrane potential ratio readout (active if shifted either direction beyond buffer ±3SD; no single direction) at 10 µM; membrane potential dye, choline response; active = decrease or increase beyond buffer ±3SD; shares compounds with CHT block; hit rate 4% among 2,400;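 note: parental cells lack the transporter so any hit is non-specific; ratio is peak minus trough fluorescence over baseline after EC90 choline challenge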
Active calls of the source: *.

Screening Cc1c(C(=O)Nc2ccc(S(=O)(=O)NCC3CCCO3)cc2)cccc1[N+](=O)[O-] (configuration not stated) returned IDE cell activ 8.8, TMEM16A inh inactive, IDE inh -5.4, CHT PAM inactive, ANO1 activ inactive, CHT block -5.17*, CHT inh conf 41.3%* and HEK293 MPD ctr inactive.
For CCOC(=O)c1sc2ncnc(N3CCN(C(=O)OCC)CC3)c2c1C the results were IDE cell activ -3.1, TMEM16A inh inactive, IDE inh 8.6, CHT PAM inactive, ANO1 activ inactive and CHT block inactive.
`CC1=NN(C(N)=S)C(=O)C1N=Nc1c(Br)cc(Br)cc1Br` (configuration not stated) gave IDE cell activ 1.2, TMEM16A inh 100*, IDE inh -3.1, CHT PAM inactive, ANO1 activ inactive, CHT block -7.65*, CHT inh conf 31.1%* and HEK293 MPD ctr inactive.
For O=C(Nc1c(C(=O)N2CCC(N3CCCCC3)CC2)oc2ccccc12)c1ccc(F)cc1 the results were IDE cell activ 6.9, TMEM16A inh inactive, IDE inh -2.5, CHT PAM inactive, ANO1 activ inactive, CHT block -13.1*, CHT inh conf 0.9%* and HEK293 MPD ctr inactive.
Screening CCOC(=O)c1c(S(=O)(=O)N2CCC(C)CC2)c(C)n(C)c1C returned IDE cell activ 3.3, TMEM16A inh inactive, IDE inh 0.4, CHT PAM inactive, ANO1 activ inactive and CHT block inactive.
`CCN(C(=O)CSc1nnc(-c2ccc(C)cc2)n1N)c1c(N)n(Cc2ccccc2)c(=O)[nH]c1=O` gave IDE cell activ 3.3 and ANO1 activ inactive.
`CC(c1ccco1)N(C(=O)c1cc(Cl)cc(Cl)c1)c1ccccn1` (configuration not stated) gave IDE cell activ 1.5, TMEM16A inh inactive, IDE inh 0.9, CHT PAM inactive, ANO1 activ inactive and CHT block inactive.
`Cn1c(CN2CCCC2)nc2cc(NC(=O)c3ccc(Cl)cc3)ccc21` gave IDE cell activ 2.7, TMEM16A inh inactive, IDE inh 9.7, CHT PAM inactive, ANO1 activ inactive and CHT block inactive.
For C#CCNc1c(C)c(C)nc2ncnn12 the results were IDE cell activ 0.1, TMEM16A inh inactive, IDE inh 3.8, CHT PAM inactive, ANO1 activ inactive, CHT block -4.97*, CHT inh conf 22.6%* and HEK293 MPD ctr inactive.
Screening Cc1ccc(S(=O)(=O)N(Cc2c(F)cccc2Cl)C(=O)N2CCN(C)CC2)cc1 returned IDE cell activ 5.8, TMEM16A inh inactive, IDE inh -6.4, CHT PAM inactive, ANO1 activ inactive and CHT block inactive.
CC(C)COCC(CN(Cc1ccccc1)c1ccccc1)N1CCCC1 (configuration not stated) was read as IDE cell activ -1.2, TMEM16A inh inactive, IDE inh 0.9, CHT PAM inactive, ANO1 activ inactive, CHT block -5.19*, CHT inh conf inactive and HEK293 MPD ctr inactive.
Screening CCCOc1ccc(Br)cc1CSC(=N)N returned IDE cell activ 4.6, TMEM16A inh 25*, IDE inh 0.6, CHT PAM inactive, ANO1 activ inactive, CHT block -6.07*, CHT inh conf 33.0%* and HEK293 MPD ctr inactive.
CCCCC(=O)NNC(=S)NC(=O)c1ccc(C)cc1 was read as IDE cell activ -3.1, TMEM16A inh inactive, IDE inh 4.3, CHT PAM inactive, ANO1 activ inactive, CHT block -9.05*, CHT inh conf 30.0%* and HEK293 MPD ctr inactive.

Bioassay records (PubChem BioAssay)
